Bioassay records: PubChem BioAssay, National Center for Advancing Translational Sciences (NCATS)
GCN5L2 inh – qHTS Assay for Inhibitors of GCN5L2; AID 504327, 2011; Potency, µM (titrated, usually from 58.9 µM), for inactives: at the highest dose activity change, negative = inhibition, actives largely listed as inhibitors; GCN5L2 HAT assay, ThioGlo1 CoA-SH fluorescence; hit rate 0.21% among 390,000; further: on the % scale 0 is the no-effect control and ±100 the full control effect
Target sequence (Q92830 whole entry, looked up): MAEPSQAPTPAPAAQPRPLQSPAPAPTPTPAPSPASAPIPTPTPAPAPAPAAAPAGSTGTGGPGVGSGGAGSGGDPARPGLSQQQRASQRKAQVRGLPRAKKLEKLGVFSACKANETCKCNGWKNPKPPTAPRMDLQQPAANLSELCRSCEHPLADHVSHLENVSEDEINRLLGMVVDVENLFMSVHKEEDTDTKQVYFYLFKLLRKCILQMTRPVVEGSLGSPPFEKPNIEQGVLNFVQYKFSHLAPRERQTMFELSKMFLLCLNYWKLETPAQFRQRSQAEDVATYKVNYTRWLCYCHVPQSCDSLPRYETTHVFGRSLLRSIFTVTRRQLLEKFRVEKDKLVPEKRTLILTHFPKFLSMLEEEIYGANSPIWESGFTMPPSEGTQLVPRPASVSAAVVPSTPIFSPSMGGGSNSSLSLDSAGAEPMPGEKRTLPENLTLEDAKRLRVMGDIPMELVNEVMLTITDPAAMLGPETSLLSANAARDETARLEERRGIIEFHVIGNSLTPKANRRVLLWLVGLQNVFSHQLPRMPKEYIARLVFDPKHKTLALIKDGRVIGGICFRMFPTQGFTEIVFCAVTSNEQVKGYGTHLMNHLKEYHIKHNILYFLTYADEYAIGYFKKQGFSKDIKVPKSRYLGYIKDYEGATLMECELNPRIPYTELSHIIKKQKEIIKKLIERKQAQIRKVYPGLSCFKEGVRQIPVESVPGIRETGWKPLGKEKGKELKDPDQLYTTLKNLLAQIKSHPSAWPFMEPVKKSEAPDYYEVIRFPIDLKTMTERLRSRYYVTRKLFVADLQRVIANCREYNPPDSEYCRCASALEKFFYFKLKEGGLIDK
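Preincubate 20nM GCN5L2 with compound 15 min, RT → add 50uM ThioGlo1 + 75uM H3(1-25) + 70uM acetyl-CoA → read fluorescence 0 and 20 min. Primary qHTS; fluorescent artifacts likely.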
Pol kappa inh – qHTS for Inhibitors of Polymerase Kappa | hit rate 0.53% among 400,000 | Potency, µM (highest dose often 107 µM), without a hit: top-dose activity, negative = inhibition, actives largely listed as inhibitors | DNA polymerase kappa (Homo sapiens), Q9UBT6 | purified Pol kappa, fluorescent DNA synthesis assay, 10 min; further: on the % scale 0 is the no-effect control and ±100 the full control effect
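10 nM Pol kappa preincubated 15 min at room temperature with compounds, then reaction started with substrate at 50 nM final. Fluorescence read kinetically at 0 and 10 min; buffer-only wells served as negative control.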
GLS inhibitor – qHTS for Inhibitors of Glutaminase (GLS). Glutaminase kidney isoform, mitochondrial (Homo sapiens), O94925. Potency, µM (top dose mostly 45.5 µM), for the others: top-dose activity change, negative = inhibition, usual class: inhibitors. hit rate 0.21% among 410,000. GLS enzymatic activity, qHTS titration; further: on the % scale 0 is the no-effect control and ±100 the full control effect
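hKGA in 45 mM KH2PO4 (pH 8.2), 0.02% Tween-20 with compound, then 1mM L-Glutamine (stock as added) plus glutamate oxidase/HRP/Amplex red coupling mix. Fluorescence read initially and after 30 min at RT; signal change reflects glutamate formation.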
POLB inh – qHTS Assay for Inhibitors of DNA Polymerase Beta | hit rate 1.3% among 340,000 | Potency, µM (highest dose often 114 µM), inactives show at the top dose activity change, negative = inhibition, usual class: inhibitors | Pol beta primer extension/strand displacement, fluorescence kinetic | P06746; further: on the % scale 0 is the no-effect control and ±100 the full control effect
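Pol beta (10 nM) and compounds were preincubated 15 min at room temperature, then 50 nM substrate (final) started primer extension/strand displacement. Reads were taken at 0 and 10 min; concentration-response data were fitted to a four-parameter Hill equation.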
POLH inh – qHTS for Inhibitors of Polymerase Eta; Potency, µM (highest dose often 114 µM), inactives show top-dose activity change, negative = inhibition, most hits filed as inhibitors; DNA polymerase eta (Homo sapiens), Q9Y253; hit rate 1.2% among 390,000; recombinant Pol eta, fluorescent DNA replication assay; further: on the % scale 0 is the no-effect control and ±100 the full control effect
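Fluorescent replication assay: 50 nM final substrate added after a 15 min room-temperature compound preincubation with 10 nM enzyme. Signal taken at 0 min and again at 10 min.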
POLI inh – qHTS for Inhibitors of Polymerase Iota; Pol iota fluorescent replication assay, 10 min; Potency, µM (series often up to 115 µM), for the others: top-dose activity, negative = inhibition, most hits filed as inhibitors; hit rate 1% among 390,000; DNA polymerase iota (Homo sapiens), Q9UNA4; AID 588590, 2011
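Pol iota at 10 nM preincubated 15 min with compounds at room temperature; reaction started with fluorescent substrate, 50 nM final. Fluorescence read kinetically at 0 and 10 min; buffer-only wells as negative control.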
Active calls of the source: *; ? = inconclusive; . = not tested or not shown; [ ] = dose if it differs, or a comment. Compounds with a hit are over-represented: about 2.4% of the library has one in this group of screens. The call rests on the fitted dose curve; in most records, active means well fitted inhibition curve with a large enough effect; inconclusive means small, poorly fitted or top-dose-only effect, or another doubt; inactive means no such curve, though single readings can be large or run the other way. Potency means the concentration at half of the fitted maximal effect.

SMILES	GCN5L2 inh	Pol kappa inh	GLS inhibitor	POLB inh	POLH inh	POLI inh
O=C(/C=C/c1ccco1)Nc1ccc(F)cc1	-5.0%	-2.3%[60.1 µM]	-6.0%	31.6µM*	.	?
CCC1CCCCN1C(=O)Cn1nc([N+](=O)[O-])c(Cl)c1C (stereo unspecified)	-2.9%	?	-0.3%	35.2%	89.1µM*	89.1µM*
Cc1cccc(NC(=O)C2CCCN2S(=O)(=O)c2ccc3nc(-c4ccccc4)[nH]c3c2)c1 (stereo unspecified)	-16.0%	?	4.3%	?	79.4µM*	?
Cn1cc(S(=O)(=O)N2CCCCC2)cc1C(=O)N1CCN(c2ccccc2F)CC1	-8.5%	-10.0%[60.1 µM]	4.2%	0.3%	-20.4%	14.6%
NC(=O)CSC1=N/C(=C\c2ccco2)C(=O)N1c1ccc(OC(F)F)cc1	-10.3%	?	13.0%	-22.9%	31.6%	35.5µM*
Cc1ccc(-n2cccc2/C=C2\C(=N)N3N=C(C(C)C)SC3=NC2=O)cc1	-23.0%	-11.5%	3.7%	28.2µM*	-12.1%	12.1%
O=C(Nc1ccc(S(=O)(=O)Nc2nccs2)cc1)c1ccncc1	.	.	3.4%	.	.	.
CCOC(=O)c1cc2c(=O)n3ccccc3nc2n(CC2CCCO2)c1=NC(=O)c1cccc(C)c1 (stereo unspecified)	-0.1%	-9.5%	16.7%	37.4%	-9.0%	6.1%
CC1CCN(S(=O)(=O)c2ccc3[nH]cc(C(=O)NCc4ccc(F)cc4)c(=O)c3c2)CC1	1.1%	-14.0%[60.1 µM]	-3.7%	-26.2%	-12.0%	-22.8%
O=C1CSC(=S)N1c1ccc(F)c(Cl)c1	-2.8%	-13.6%	3.7%	-0.2%	0.4%	?
CC[C@H]1OC(=O)C[C@@H](O)[C@H](C)[C@@H](O[C@@H]2O[C@H](C)C[C@H](N(C)C)[C@@H]2O)[C@@H](CC=O)C[C@@H](C)C(=O)/C=C\[C@]2(C)O[C@H]2[C@@H]1C	.	.	1.8%	.	.	.
COc1ccc(Br)cc1CNc1ccc(O)cc1	0.8%	-11.3%	43.5%	3.4%	6.5%	2.82µM*
CC(=O)c1ccc(N2CCN(c3nc4c(S(=O)(=O)c5ccc(C)c(C)c5)nnn4c4ccc(Cl)cc34)CC2)cc1	-2.1%	14.3%	0.5%	16.5%	-6.1%	32.8%
O=C(O)/C(=C\c1cccc(F)c1)c1ccc(S(=O)(=O)N2CCCCC2)s1	4.1%	-19.8%	21.4%	22.4µM*	?	?
O=C(Nc1ccc(S(=O)(=O)Nc2nccs2)cc1)C1=NN(c2ccccc2)C(=O)CC1	-26.6%	-22.5%	-1.9%	?	50.1µM*	?
COc1ccc(OC)c(/C=C/c2c3ccccc3cc[n+]2C)c1	.	-19.6%	.	.	.	43.8%
N#CC(C#N)=C1C=C2C=C(N3CCCCC3)CCC2CC1 (stereo unspecified)	-3.0%	-7.0%	7.2%	50.1µM*	79.4µM*	?
O=C(CCCN1C(=O)/C(=C\c2cccs2)SC1=S)Nc1ccc(C(=O)O)cc1	-10.3%	-24.5%	13.8%	-3.1%	-13.0%	?
COc1ccc2c(c1)Cc1sc(NC(=O)c3ccccc3C)nc1-2	-9.9%	-9.6%	7.1%	11.6%	.	3.55µM*
CCOc1ccc(C2C(C(=O)Nc3ccccc3C)=C(C)Nc3nnnn32)cc1 (stereo unspecified)	-12.2%	-16.8%	5.8%	0.7%	-15.5%	14.1%
O=C(Nc1nnc(SCCC2OCCO2)s1)C1CC(=O)N(c2ccccc2)C1 (stereo unspecified)	-26.8%	-5.7%	0.6%	?	?	?
CS(=O)(=O)c1ccc2nc(NC(=O)Nc3cccc(Cl)c3)sc2c1	-12.9%	-4.2%	-1.2%	50.1µM*	-9.2%	?
Cc1cc(C)c(S(=O)(=O)c2ccccc2C)c(Cl)n1	-4.0%	-7.0%	12.6µM*	3.4%	-5.5%	-2.9%[58.9 µM]
O=C1OC(/C=C/c2ccccc2)=NC/1=C\c1cccnc1	-4.6%	-8.3%	-0.7%	40.6%	11.8%	12.0%
CN(C)c1cc(N2CCOCC2)nc(C#N)n1	.	-6.1%	.	.	.	-5.6%
SMILES	GCN5L2 inh	Pol kappa inh	GLS inhibitor	POLB inh	POLH inh	POLI inh
CCN1CCN(Cc2nc3cc(NC(=O)c4ccccc4[N+](=O)[O-])ccc3n2CC)CC1	-6.0%	-7.4%	1.9%	21.1%	-1.0%	17.0%
CC(=O)NCCNc1ncnc2ccc(-c3ccoc3)cc12	25.1µM*	-8.2%[60.1 µM]	.	.	.	.
S=c1[nH]c(-c2ccccc2)cn1/N=C/c1ccncc1	-10.9%	-17.0%	10µM*	1.5%	-4.1%	15.1%
CS(=O)(=O)N(CC(=O)NCc1ccco1)c1ccc(OCc2ccccc2)cc1	-3.8%	-13.5%	4.1%	15.8µM*	-13.4%	?
COc1cc(CCC(=O)NCc2ccc3c(c2)CCN3C(=O)c2cccc(C)c2)cc(OC)c1OC	6.3%	-9.3%[60.1 µM]	-14.0%	2.5%	-14.9%	-14.4%
CC1(C)Cc2c(sc(NC(=O)COc3cccc4ccccc34)c2C#N)C(C)(C)N1	2.7%	-15.2%	?	22.4µM*	?	?
Cc1ccc(NC(=O)CS(=O)CC(=O)NC(C)CCc2ccco2)cc1Cl (stereo unspecified)	-7.1%	-28.5%	8.1%	31.6µM*	?	-38.7%
O=C1C(c2ccccc2)=[N+]([O-])c2ccccc21	-12.2%	-24.7%	-10.1%	.	?	8.91µM*
COC(=O)c1sccc1S(=O)(=O)N(CC(=O)Nc1ccccc1F)c1ccccc1	-21.5%	-0.9%	4.5%	2.1%	-11.1%	11.0%
Cc1nn(-c2ccccc2)c(Cl)c1/C=N/NC(=O)OC(C)(C)C	-3.4%	?	8.5%	7.9%	-98.2%	?
CN(Cc1ccco1)c1ccnc(-c2ccccc2C(F)(F)F)n1	-1.6%	-6.9%[60.1 µM]	.	.	.	.
CN(C)c1ccc(/C=C/c2ccc3cc(F)ccc3n2)cc1	.	9.3%	.	.	.	3.5%
COc1ccc(OC)c(/C=C/c2sc3ccccc3[n+]2C)c1	.	0.8%	.	.	.	9.4%
CCOc1cc(/C=N/Nc2nnc(C)n2N)ccc1OC(C)=O	-4.0%	-25.5%	-25.3%	?	-15.5%	2.82µM*
CC(C)Oc1ccc(-c2nc(-c3cccnc3)no2)cc1	.	-4.3%	.	.	.	17.6%
Cc1csc(C(=O)O)c1-n1cccc1	-2.1%	-18.5%	?	22.4µM*	17.8µM*	?
COC(=O)c1ccc2c(c1)C(C)(C)C(/C=C/c1ccc(OC)c(OC)c1OC)=[N+]2C	-6.0%	?	?	?	-3.1%	?
C(=C\c1ccc2ccccc2n1)/c1cccnc1	.	-0.4%	.	.	.	0.4%
Cc1oc(C(=O)O)cc1COc1ccc2c(C)cc(=O)oc2c1	-16.7%	-24.9%	8.8%	?	22.4µM*	-14.3%
O=C(C[n+]1csc2ccccc21)c1ccc(I)cc1	.	-6.2%	.	.	.	-5.8%
